According to PubChem BioAssay (NCI):
About 83,000 compounds went through this panel and 20% of them were active in at least one assay; those are over-represented in the sample as a whole.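 Cell lines were cultured in 96-well plates, exposed to a single compound concentration, and assessed for percent growth 48 hours later.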 Values without a mark were called inactive. Activity calls are given as the source filed them. The calls were made as follows: active = growth percent below 10; inactive = the rest.

Tested on: HL-60(TB) leukemia
Experiment: NCI-60 one-dose screen, 48 h (100 = growth as untreated, 0 = no growth, -100 = all killed)
Conditions: 10 µM unless noted

| Compound | growth |
| --- | --- |
| Cc1cc(C(=O)/C=C/c2ccc[nH]2)ccc1-n1ccc(C(F)(F)F)n1 | -21% (active) |
| O=C(Nc1ncc(Cc2ccccc2)s1)c1ccc2c(c1)OCCCO2 | 11.8% |
| O=C(Nc1cccc(Cl)c1)Nc1cccc(Cl)c1 | 43.9% |
| CCN(CC)c1ccc(CNc2ccnc3ccccc23)cc1 | 33.6% |
| N=C(N)c1ccc(-c2ccc(-c3ccc(-c4cccs4)s3)s2)cc1 | 100% |
| O=C1CN(CO)C(=O)CN1CO | 107% |
| Cc1cc(Cl)c2c(N(C)C)cccc2n1 | 97.3% |
| NCCCNc1nc2ccccc2c2c(=O)c3cc(F)cc(Cl)c3sc12 | 75.5% |
| O=C(CS)OCC(COC(=O)CS)(COC(=O)CS)COC(=O)CS | 67.2% |
| C=CC(=O)N1CCN(c2cccc(Oc3nccc(Nc4nnc(-c5ccc(Br)cc5)s4)n3)c2)CC1 | 51.1% |
| COc1ccc(CCc2nc3cc(-c4c(C)noc4C)ccc3n2CCN2CCOCC2)cc1 | 5.97% (active) |
| CC(C(=O)n1cc(-c2ccccc2)c(-c2ccccc2)c1)c1ccccc1 (centres undefined) | 106% |
| COC(=O)/C(=C\c1c(C)[nH]c2ccccc12)S(=O)(=O)c1ccccc1 | -27.3% (active) |
| CC(C)c1ccc(NC(=O)Cc2ccc(Nc3ncnc4cc(-c5cnn(CCN(C)C)c5)ccc34)cc2)cc1 | -66.4% [30 µM] (active) |
| O=C(CCCCCCN1CC(=O)N2[C@@H](C3CCCCC3)c3[nH]c4ccccc4c3C[C@H]2C1=O)NO | 5.7% (active) |
| Clc1ccc(/C=C/c2nc(N3CCOCC3)c3nc(Cl)c(Cl)cc3n2)cc1 | 98.4% |
| OCCN1CCCN(CCCN2c3ccccc3Sc3ccc(C(F)(F)F)cc32)CC1 | 45% |
| CCCCCOC(=O)c1ccccc1O | 99.4% |
| CCCC(F)C(=O)O (centres undefined) | 97.3% |
| O=C1CCCCN1CCCCC#Cc1cccc(C#Cc2cccnc2)c1 | -23.2% (active) |

| Compound | growth |
| --- | --- |
| CCOCc1nc2ccccc2c(=O)[nH]1 | 107% |
| Cc1ccc(OCCOCCOCCOc2ccc(C)n(O)c2=S)c(=S)n1O | 37.6% |
| Cc1nnc2c3nnc(-c4ccc(Cl)cc4)n3c3ccccc3n12 | 101% |
| COc1nc2c(cc1S(=O)(=O)c1ccccc1)CCc1c-2cnn1Cc1ccccc1 | 26.1% |
| COC12C=C/C(=C(/C(=O)OCc3csc(SC)n3)C(=O)CCCCCCCCC3(OC)C=C/C(=C(/C(=O)OCc4cnc(SC)s4)C(=O)CCCCCCCC1)O3)O2 (centres undefined) | 6.46% (active) |
| CC1(C)N=C(N)N=C(N)N1c1ccc(Cl)cc1 | 51.6% |
| O=C1/C(=C/c2ccc(Cl)cc2)SC(=Nc2ccc(Cl)cc2)N1Cc1nc2ccccc2[nH]1 | 95.8% |
| COc1c2c(cc3c1C(=O)N[C@@H]1[C@@H](O)[C@@H](O)[C@H](O)C[C@@H]31)OCCO2 | 95.4% |
| O=C(C=C=Nc1ccccc1)C(=O)N=C=Cc1ccccc1 | -26% (active) |
| Cc1n(Cc2ccc3ccccc3c2)c2ccccc2[n+]1Cc1ccc2ccccc2c1 | -60.3% (active) |
| N#CCCc1ccc(O)cc1 | 95.6% |
| CCC1(/C=N/NC(N)=S)NC(=O)NC1=O (centres undefined) | 111% |
| O=S(=O)(Nc1ccc(F)cc1)c1ccc(-c2cnc(C3CC3)o2)cc1 | -28.1% (active) |
| COc1cc(C2CC(c3ccc(Nc4nc(Nc5ccc(Cl)cc5)nc(Nc5ccc(Cl)cc5)n4)cc3)=NN2C(C)=O)cc(OC)c1OC (centres undefined) | 95.2% |
| C[C@@H](Oc1cc(-c2cnn(C3CC4(CCCNC4)C3)c2)cnc1N)c1c(Cl)ccc(F)c1Cl (some centres undefined) | -41% (active) |
| O=c1c2cc(Br)cc(Br)c2nc(-c2ccc(Cl)cc2)n1/N=C/c1cccc(F)c1 | 71% |
| COc1cc(OC)c(/C=C/C(=O)c2c(OC)cccc2OC)c(OC)c1 | 7.89% (active) |
| O=C1/C(=C\c2ccco2)SC(=S)N1CCc1ccc(O)cc1 | 76.3% |
| O=C(O)c1ccccc1Cc1ccc2c(c1)CCCC2 | 130% |
